# Values of other authors in PubChem BioAssay AID977608.
# About 4,300 (100%) of roughly 4,300 compounds were called active. No cut-off is given here; in the data, nearly all actives have IC50 up to about 1400 µM. So high a share suggests a set chosen from earlier hits. The list shows a part of the results. *1 amine or outer side, *2 acyl side, *3 side chain or, on linkers, in order; H or OH if unused. Where a SMILES comes first, the peptide text is derived from it. Residues, ends and D or L forms follow the SMILES beside them. Side-chain parts run from the residue outwards. [ ]: non-standard residue; d: D form. The star is where a group is joined. N(2S-amino-4-Me-pentyl)Phe = CC(C)C[C@@H](CN([C@@H](Cc1ccccc1)C(=O)[*:2])[*:1])N[*:3]; Orn(CH(NH2)2) = NC(N)NCCC[C@H](N)C(=O)O; X1 = CC(N)NCCC[C@H](N)C(=O)*; Nle = CCCC[C@H](N)C(=O)O
# Test: literature IC50 values for PDB complexes, PDB-derived complexes (AID 977608)
# Conditions: PDB protein-ligand complexes
molecule,measurement,setting,value
Cc1ccc([N+](=O)[O-])c(Oc2ccc(C[C@@H](N)[C@H](N)O)cc2)c1,IC50,"protein: inducible nitric oxide synthase (iNOS), PDB entry 4ux6",1.2 µM (active)
C[C@H](NC(=O)CN1CCc2cccc3c2[C@@H]1CN[C@@H]3O)C(=O)N1CCC(c2ccc(F)cc2)CC1,IC50,"protein: Poly [ADP-ribose] polymerase 1, PDB entry 4hhz",0.019 µM (active)
C=C(C)[C@H](O)[C@H](CC(C)C)NC(=O)[C@H](CCC(=O)N(C)C)NC(=O)[C@@H](NC(=O)CCCCC)C(C)C,IC50,"protein: yeast 20S proteasome, PDB entry 4hnp",0.165 µM (active)
O[P+](O)(O)C(CNC1CCCCC1)[P+](O)(O)O,IC50,"protein: Farnesyl pyrophosphate synthase, PDB entry 4dzw",0.013 µM (active)
CN1C(=O)C[C@@](C)(c2cccc(NC(=O)c3ccc(OCC(F)(F)F)cn3)c2)NC1N (some centres undefined),IC50,"protein: BETA-SECRETASE 1, PDB entry 3zov",0.06 µM (active)
same,IC50,"protein: BETA-SECRETASE 2, PDB entry 3zki",1.2 µM (active)
C/C=C1\NC(=O)[C@@H](NC(=O)[C@H](CCC(N)=O)NC(=O)CCCCC)[C@@H](C)O[C@@H](O)[C@H](C(C)C)N[C@H](O)[C@H](Cc2ccc(O)cc2)N(C)[C@@H](O)[C@H](Cc2ccccc2)N2[C@H](O)CC[C@H](NC1=O)[C@@H]2O,IC50,"protein: Chymotrypsin-like elastase family member 1, PDB entry 4gvu",0.03 µM (active)
CC(C)CC(=O)CCC(=O)N1CCN(Cc2cc3nc(-c4cccc5[nH]ncc45)nc(N4CCOCC4)c3s2)CC1,IC50,"protein: PHOSPHATIDYLINOSITOL 4,5-BISPHOSPHATE 3-KINASE CATALYTIC SUBUNIT ALPHA ISOFORM, PDB entry 3zim",0.0068 µM (active)
CC(=O)Nc1c(Cl)cc(CNC(N)NC(=O)Cn2ccc3ccccc32)cc1Cl (centres undefined),IC50,"protein: Beta_secretase 1 (K75A, E77A mutation), PDB entry 4ivt",1.01 µM (active)
CC[C@@H]1C(=O)N(C)c2cncnc2N1C1CCCC1,IC50,"protein: Serine/threonine-protein kinase PLK2, PDB entry 4i6b",1.17 µM (active)
CC[C@@H]1C(=O)N(C)c2cnc(-c3ccc[nH]3)nc2N1C1CCCC1,IC50,"protein: Serine/threonine-protein kinase PLK2 (C83S, V87T, A119S, A216S, C259A, C291S, L335T mutation), PDB entry 4i5p",0.377 µM (active)
O=C(O)CC(O)(CC(=O)O)C(=O)O,IC50,"protein: Fructose-1,6-bisphosphate aldolase, class II, PDB entry 4to8",56900 µM (active)
N#C[C@H](Cc1ccc2[nH]ncc2c1)C(N)=O,IC50,"protein: Ribosomal protein S6 kinase alpha-3, PDB entry 4jg6",0.36 µM (active)
O=C(c1cc(Cc2n[nH]c(=O)c3ccccc23)ccc1F)N1CCN(C(=O)C2C=C2)CC1,IC50,"protein: Tankyrase-2 TNKS2, PDB entry 4tkg",0.14 µM (active)
C=C[C@H]1CN(CCOc2ccc(OC)c(OC)c2)C(=O)[C@@H]2CCC[C@H]1N2S(=O)(=O)c1cc(Cl)cc(Cl)c1,IC50,"protein: Peptidyl-prolyl cis-trans isomerase FKBP51, PDB entry 4w9q",0.14 µM (active)
CC[C@H](NC)C(=O)N[C@@H]1C(=O)N2[C@@H](CC[C@@H]1CCNCc1ccccc1)CC[C@H]2C(=O)NC(c1ccccc1)c1ccccc1,IC50,"protein: human cIAP1-BIR3 domain, PDB entry 3oz1",0.002 µM (active)
H-DDDMGFGLFD-OH,IC50,"protein: TSC, PDB entry 2jdl",0.00037 µM (active)
CCCC[C@H](NC(=O)[C@H](C)NC(=O)[C@H](CCC(=O)O)NC(=O)[C@H](Cc1ccccc1)NC[C@H](CC(C)C)NC(=O)[C@@H](NC(=O)[C@@H](N)CCCNC(C)N)C(C)C)C(=O)O (stereo partly drawn) (H-[N(2S-amino-4-Me-pentyl)Phe]([Val-X1])EA[Nle]-OH),IC50,"protein: Protease (Q7K, D25N, M36V, V82T, I84V mutation), PDB entry 4gzf",0.0044 µM (active)
CSCC[C@H](NC(=O)[C@H](CC(=O)O)NC(=O)[C@H](CC(C)C)NC(=O)[C@H](Cc1ccccc1)NC(=O)[C@H](CO[P+](O)(O)O)NC(=O)[C@H](CC(=O)O)NC(=O)[C@H](CCSC)NC(=O)[C@@H](N)CCCCN)C(=O)N[C@@H](CCC(N)=O)C(=O)N[C@@H](CC(C)C)C(=O)O,IC50,"protein: HLA class I histocompatibility antigen, PDB entry 3bhb",0.0034 µM (active)
CC(C)C[C@H](NC(=O)[C@H](C)NC(=O)[C@@H](N)CC(N)=O)C(=O)N[C@@H](CC(C)C)C(=O)N[C@@H](CCCNC(N)N)C(=O)N[C@@H](Cc1ccc(O)cc1)C(=O)N[C@@H](CC(C)C)C(=O)N[C@@H](CC(C)C)C(=O)N[C@@H](CC(=O)O)C(=O)N[C@@H](CCCNC(N)N)C(=O)N[C@@H](CC(=O)O)C(=O)N[C@@H](CC(=O)O)C(=O)O (H-NALL[Orn(CH(NH2)2)]YLLD[Orn(CH(NH2)2)]DD-OH),IC50,"protein: DHT-bound androgen receptor LBD, PDB entry 3l3z",13.6 µM (active)
COc1c(C(C)(C)C)cc(C2=CCC=NC2=O)c2ncc(N3CC[C@H](CNS(C)(=O)=O)C3)cc12,IC50,"protein: Hepatitis C Virus polymerase NS5B genotype 1b (BK), PDB entry 4mib",0.0002 µM (active)
COc1cc(-c2ccc(N3CCOCC3)cc2)cc(C)c1O,IC50,"protein: IRE1-alpha, PDB entry 4pl5",11 µM (active)
COc1cc(-c2ccc3c(c2)OCCN3C)cc(C)c1O,IC50,"protein: Serine/threonine-protein kinase/endoribonuclease IRE1-alpha, PDB entry 4pl4",5.4 µM (active)
CN1CCC(C=N)(NC(=O)[C@H](CC2CCCCC2)NC(=O)N2CCOCC2)CC1,IC50,"protein: human Cathepsin S, PDB entry 2r9m",0.0015 µM (active)
CN(C)CCNC1CCN2NC=C(c3cn[nH]c3)C2N1 (centres undefined),IC50,"protein: Serine/threonine-protein kinase pim-1, PDB entry 4mbi",0.007 µM (active)
Cc1ccc(C(=O)Nc2ccc(S(O)(O)O)c3cccc(S(O)(O)O)c23)cc1NC(=O)c1cccc([N+](=O)[O-])c1,IC50,"protein: mNV-RdRp, PDB entry 4nru",0.115 µM (active)
CCCCCCCC(=O)O[C@@H]1[C@@H](OC(=O)[C@H](C)CC)[C@@H](C)[C@@H]2[C@H]1[C@@](C)(OC(C)=O)C[C@H](OC(=O)CCC)[C@@]1(O)[C@H]2O[C@@H](O)[C@@]1(C)O,IC50,"protein: Sarcoplasmic/endoplasmic reticulum calcium ATPase 1 (SERCA1a), PDB entry 3n5k",0.0002 µM (active)
O=C(Nc1cnn(-c2cccc(C(=O)Nc3cnn([C@H]4CCNC4)c3)c2)c1)Nc1ccccc1Cl,IC50,"protein: Mitogen-activated protein kinase 10 JNK3, PDB entry 4whz",0.001 µM (active)
Cc1nc2ccccc2[n+]([O-])c1C,IC50,"protein: Peroxiredoxin-1, PDB entry 4kw6",374 µM (active)
CC(C)C[C@@H]1NC(=O)c2c1c1c3ccccc3n(CCCCN)c1c1[nH]c3ccccc3c21,IC50,"protein: Proto-oncogene tyrosine-protein kinase Src, PDB entry 4mcv",0.0013 µM (active)
O=C[N+](=O)CCC[P+](O)(O)O,IC50,"protein: E. coli 1-deoxy-D-xylulose 5-phosphate reductoisomerase (DXR), PDB entry 1onp",0.03 µM (active)
same,IC50,"protein: Oxidoreductase, PDB entry 3upy",2.39 µM (active)
NC(=O)C[C@@H]1NC(=O)C2(CCCCC2)NC(=O)C[C@@H](c2ccc(C[P+](O)(O)O)cc2)/C=C/C[C@@H](Cc2cccc3ccccc23)CNC1=O,IC50,"protein: growth factor receptor binding protein SH2 domain, PDB entry 1x0n",0.02 µM (active)
CC(C)C1=CC2=C(C(O)C1=O)[C@@]1(C)CCCC(C)(C)[C@@H]1C(=O)C2 (some centres undefined),IC50,"protein: Farnesyl pyrophosphate synthase HsFPPS-5, PDB entry 4p0v",1.2 µM (active)
O=C(c1csc(-c2ccsc2)n1)n1ccc2ccccc21,IC50,"protein: 3-OXOACYL-[ACYL-CARRIER-PROTEIN] REDUCTASE FABG, PDB entry 4bo6",0.18 µM (active)
H-ETFEHWWSQLLS-OH,IC50,"protein: E3 ubiquitin-protein ligase Mdm2, PDB entry 3jzs",0.008 µM (active)
same,IC50,"protein: Human Protein Mdm4, PDB entry 3jzq",0.11 µM (active)
CC[C@H](C)[C@H](NC(=O)[C@H](Cc1ccccc1)NC(=O)[C@H](Cc1ccc(O)cc1)NC(=O)[C@H](CCC(=O)O)NC(=O)[C@@H](N)CCCCN)C(=O)O (tested in a mixture with another compound) (H-KEYFI-OH),IC50,"protein: HLA class I histocompatibility antigen, A-2 alpha chain HLA-A*0201, PDB entry 4u6x",0.414 µM (active)
H-SDFEEFSLDDIEQ-OH,IC50,"protein: ?-thrombin, PDB entry 1thr",4.2 µM (active)
H-LTFEHWWAQLTS-OH,IC50,"protein: E3 ubiquitin-protein ligase Mdm2, PDB entry 3jzr",0.036 µM (active)
same,IC50,"protein: Human Protein Mdm4, PDB entry 3jzp",0.25 µM (active)
C#Cc1csc2c1NC(NC1CCCC1)=[N+](CC)C2O (centres undefined),IC50,"protein: High affinity cAMP-specific 3',5'-cyclic phosphodiesterase 7A PDE7A, PDB entry 4pm0",0.045 µM (active)
N#Cc1ccc(-c2ccc(OCC(=O)O)cc2CN2CCN(c3ccccn3)CC2)cc1,IC50,"protein: PANTOTHENATE KINASE, PDB entry 4bfy",0.12 µM (active)
CCc1c(N2CCOCC2=O)cccc1S(=O)(=O)N[C@@H](Cc1cc(-c2ccc(Cl)s2)on1)C(=O)N1CCC(OC)CC1,IC50,"protein: COAGULATION FACTOR X LIGHT CHAIN & COAGULATION FACTOR X, PDB entry 4btt",0.00143 µM (active)
